# Results as given in PubChem BioAssay (EPA / NIEHS).
# “And” between values parts separate entries of the source, which are not always exact repeats. Equal values may be shown once. Records with an inconclusive call do not appear. A structure can be active in one record and inactive in another. The source made the active and inactive calls. Rule for the calls, unless noted: active = hit-call score of the fitted dose curve at least 0.9, where 1 is the maximum; inactive = score below 0.9.
# Key:
# [1] = read-out: NAD(P)H dehydrogenase [quinone] 1 (NQO1), NQO1 (gene 1728); test: LTEA_HepaRG_NQO1: Life Technologies and Expression Analysis (LTEA) Assay for NAD(P)H dehydrogenase [quinone] 1 (NQO1) using HepaRG (AID 2283526); conditions: mRNA level, 48 h; actives raise or lower the signal
# How it was run: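 Human HepaRG hepatic cells received chemicals for 48 h in serum-free induction medium with 0.5% DMSO, up to 100 uM. Expression was assessed by TaqMan qRT-PCR against housekeeping controls and fitted bidirectionally against DMSO.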
# [2] = read-out: Nuclear factor erythroid 2-related factor 2 (Homo sapiens) (UniProt Q16236); test: LTEA_HepaRG_NFE2L2: Life Technologies and Expression Analysis (LTEA) Assay for Nuclear factor erythroid 2-related factor 2 (NFE2L2) Transcription Factor using HepaRG (AID 2283527); conditions: mRNA level, 48 h; actives raise or lower the signal;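 for outcome: TaqMan qRT-PCR transcript level normalised to ACTB GAPDH and POLR2A housekeeping genes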
# How it was run: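 Transcript level of NFE2L2 is the read-out, measured by microfluidic TaqMan qRT-PCR and normalized to three housekeeping genes. Human HepaRG cultures received test chemical for 48 h at up to 100 uM in half-log steps. Gain or loss of signal is fitted relative to 0.5% DMSO.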
# [3] = read-out: succinate dehydrogenase complex iron sulfur subunit B (SDHB), SDHB (gene 6390); test: LTEA_HepaRG_SDHB: Life Technologies and Expression Analysis (LTEA) Assay for succinate dehydrogenase complex iron sulfur subunit B (SDHB) using HepaRG (AID 2283528); conditions: mRNA level, 48 h; actives raise or lower the signal
# How it was run: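 Readout is SDHB transcript level by qRT-PCR, normalised to three housekeeping genes and fitted bidirectionally against 0.5% DMSO vehicle. Human HepaRG cells were treated for 48 h at up to 100 uM.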
# [4] = read-out: Signal transducer and activator of transcription 3 (Homo sapiens) (UniProt P40763); test: LTEA_HepaRG_STAT3: Life Technologies and Expression Analysis (LTEA) Assay for Signal transducer and activator of transcription (STAT3) using HepaRG (AID 2283529); conditions: mRNA level, 48 h; actives raise or lower the signal
# How it was run: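 Read-out is STAT3 mRNA level by qRT-PCR, normalized to three housekeeping genes, in human HepaRG liver cells treated for 48 h. Concentrations ran from 100 uM downward in half-log steps; curves were fitted for gain or loss relative to 0.5% DMSO.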
# [5] = read-out: solute carrier (SLCO1B1), SLCO1B1 (gene 10599); test: LTEA_HepaRG_SLCO1B1: Life Technologies and Expression Analysis (LTEA) Assay for solute carrier (SLCO1B1) using HepaRG (AID 2283530); conditions: mRNA level, 48 h; actives raise or lower the signal
# How it was run: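 SLCO1B1 transcript levels were quantified by TaqMan qRT-PCR using three housekeeping genes for normalization. This followed 48 h chemical exposure (100 uM top, half-log, 8 points, 0.5% DMSO) of HepaRG liver cells, with gain or loss fitted relative to DMSO.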
# [6] = read-out: sulfotransferase 2A1 (SULT2A1), SULT2A1 (gene 6822); test: LTEA_HepaRG_SULT2A1: Life Technologies and Expression Analysis (LTEA) Assay for sulfotransferase 2A1 (SULT2A1) using HepaRG (AID 2283531); conditions: mRNA level, 48 h; actives raise or lower the signal
# How it was run: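 Expression change of SULT2A1, by qRT-PCR with three housekeeping-gene normalization, was scored bidirectionally versus DMSO. Cells: differentiated HepaRG, dosed in duplicate for 48 h across 8 points, highest 100 µM, half-log dilution, 0.5% DMSO.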
# [7] = read-out: Transforming Growth Factor (TGFA), TGFA (gene 7039); test: LTEA_HepaRG_TGFA: Life Technologies and Expression Analysis (LTEA) Assay for Transforming Growth Factor (TGFA) using HepaRG (AID 2283532); conditions: mRNA level, 48 h; actives raise or lower the signal
# How it was run: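 HepaRG (human liver line), 48 h exposure, 8 conc. half-log down from 100 uM, 0.5% DMSO vehicle, duplicates; serum-free induction medium. TGFA mRNA by TaqMan qRT-PCR, ACTB/GAPDH/POLR2A normalization; gain/loss fit vs DMSO.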
# [8] = read-out: Transforming Growth Factor (TGFB1), TGFB1 (gene 7040); test: LTEA_HepaRG_TGFB1: Life Technologies and Expression Analysis (LTEA) Assay for Transforming Growth Factor (TGFB1) Transporter using HepaRG (AID 2283533); conditions: mRNA level, 48 h; actives raise or lower the signal
# How it was run: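 TGFB1 transcript measured by qRT-PCR with normalisation to three housekeeping genes (ACTB, GAPDH, POLR2A); human HepaRG line treated in duplicate for 48 hr with an 8-point series topping at 100 uM, 0.5% DMSO vehicle, bidirectionally fitted.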
# TIMP1, TIMP1 (gene 7076) = test: LTEA_HepaRG_TIMP1: Life Technologies and Expression Analysis (LTEA) Assay for TIMP1 using HepaRG (AID 2283534); conditions: mRNA level, 48 h; actives raise or lower the signal
# How it was run: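 Bidirectional change in TIMP1 transcript versus 0.5% DMSO, measured by TaqMan qRT-PCR with three housekeeping genes for normalization. HepaRG human liver cells dosed 48 h in duplicate, top concentration 100 uM with half-log dilutions.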
# [9] = read-out: Thyroid Hormone Responsive (THRSP), THRSP (gene 7069); test: LTEA_HepaRG_THRSP: Life Technologies and Expression Analysis (LTEA) Assay for Thyroid Hormone Responsive (THRSP) using HepaRG (AID 2283536); conditions: mRNA level, 48 h; actives raise or lower the signal
# How it was run: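 mRNA induction or loss relative to 0.5% DMSO vehicle was fitted bidirectionally across an eight-point curve whose highest exposure was 100 uM. Human HepaRG liver cells received chemicals in duplicate over 48 h before RNA extraction.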
# [10] = read-out: Cellular tumor antigen p53 (Homo sapiens) (UniProt P04637); test: LTEA_HepaRG_TP53: Life Technologies and Expression Analysis (LTEA) Assay for Tumor Protein P53 (TP53) using HepaRG (AID 2283537); conditions: mRNA level, 48 h; actives raise or lower the signal
# How it was run: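 Read-out is TP53 transcript level by microfluidic qRT-PCR, normalised to three housekeeping genes and fitted bidirectionally against DMSO. Human HepaRG cells received compounds for 48 h, highest concentration 100 uM.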
# [11] = read-out: UDP glucuronosyltransferase (UGT1A6), UGT1A6 (gene 54578); test: LTEA_HepaRG_UGT1A6: Life Technologies and Expression Analysis (LTEA) Assay for UDP glucuronosyltransferase (UGT1A6) using HepaRG (AID 2283539); conditions: mRNA level, 48 h; actives raise or lower the signal
# How it was run: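 Expression was quantified by TaqMan qRT-PCR on Fluidigm arrays with ACTB/GAPDH/POLR2A normalization and bidirectional fitting against 0.5% DMSO. HepaRG cells (~100,000/well) were treated in duplicate for 48 h at eight half-log concentrations up to 100 uM in serum-free induction medium.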
# [12] = read-out: X-box binding protein 1 (XBP1), XBP1 (gene 7494); test: LTEA_HepaRG_XBP1: Life Technologies and Expression Analysis (LTEA) Assay for X-box binding protein 1 (XBP1) using HepaRG (AID 2283540); conditions: mRNA level, 48 h; actives raise or lower the signal
# How it was run: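 XBP1 transcript by qRT-PCR (housekeeping-normalized: ACTB, GAPDH, POLR2A) after 48 h chemical treatment of HepaRG cells, 8-point half-log series topping at 100 uM, vehicle 0.5% DMSO. Gain and loss of signal fitted relative to DMSO.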
# [13] = LTEA_HepaRG_LDH_cytotoxicity: Cytotoxicity Assessment in the Life Technologies and Expression Analysis (LTEA) Assay (AID 2283563; active = hit-call score of the fitted dose curve at least 0.9, where 1 is the maximum;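 note: LDH activity released into spent culture medium as a marker of cell death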)
# How it was run: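 LDH release into culture medium read after 48 h chemical treatment of HepaRG cells. Duplicate wells, eight-point half-log series topping at 100 uM, 0.5% DMSO vehicle and baseline.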
# [14] = ATG_XTT_Cytotoxicity: Cytotoxicity Assessment in the Attagene TRANS-FACTORIAL HepG2 Assay (AID 2283584; active = hit-call score of the fitted dose curve at least 0.9, where 1 is the maximum)
# How it was run: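 Viability endpoint from XTT after 24 h chemical exposure of reporter-transfected human HepG2 liver cells; signal loss fitted relative to DMSO negative control.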
# [15] = TOX21_p53_BLA_p2_viability: Viability Assessment in the Tox21 HCT-116 p53 Agonism Beta-lactamase Assay, Phase 2 (AID 2283591; active = hit-call score of the fitted dose curve at least 0.9, where 1 is the maximum;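 note: compound exposure lasted 16 h at 37 °C; actives lower the ATP signal meaning cytotoxicity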)
# How it was run: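 Cytotoxicity readout: CellTiter-Glo ATP luminescence, 30 min at room temperature, after the beta-lactamase read. Cells were HCT116 exposed 16 h at 37C to compounds pin-transferred at 217-fold dilution from DMSO stocks.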
# [16] = molecular target: Cellular tumor antigen p53 (Homo sapiens) (UniProt P04637); test: TOX21_p53_BLA_p2_ratio: Tox21 HCT-116 p53 Agonism Beta-lactamase Assay, Ratio, Phase 2 (AID 2283592; active = hit-call score of the fitted dose curve at least 0.9, where 1 is the maximum)
# How it was run: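 Gain-of-signal p53 agonism was scored from the beta-lactamase FRET ratio (460/530 nm, 405 nm excitation) in HCT116 cells treated 16 h at 37C, 5% CO2, with DMSO serving as negative control and baseline.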
# [17] = TOX21_p53_BLA_p3_viability: Viability Assessment in the Tox21 HCT-116 p53 Agonism Beta-lactamase Assay, Phase 3 (AID 2283593; active = hit-call score of the fitted dose curve at least 0.9, where 1 is the maximum;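 note: cells exposed to compound for 16 h before reading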)
# How it was run: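 Cellular ATP was quantified by CellTiter-Glo luminescence, read after 30 min at room temperature. Beforehand, HCT116 cells (4000/well) received compound 5 h post-seeding, 217-fold diluted from DMSO, then incubated 16 h at 37C.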
# Chain of Nuclear factor erythroid 2-related factor 2 (Homo sapiens) (Q16236 whole entry, looked up): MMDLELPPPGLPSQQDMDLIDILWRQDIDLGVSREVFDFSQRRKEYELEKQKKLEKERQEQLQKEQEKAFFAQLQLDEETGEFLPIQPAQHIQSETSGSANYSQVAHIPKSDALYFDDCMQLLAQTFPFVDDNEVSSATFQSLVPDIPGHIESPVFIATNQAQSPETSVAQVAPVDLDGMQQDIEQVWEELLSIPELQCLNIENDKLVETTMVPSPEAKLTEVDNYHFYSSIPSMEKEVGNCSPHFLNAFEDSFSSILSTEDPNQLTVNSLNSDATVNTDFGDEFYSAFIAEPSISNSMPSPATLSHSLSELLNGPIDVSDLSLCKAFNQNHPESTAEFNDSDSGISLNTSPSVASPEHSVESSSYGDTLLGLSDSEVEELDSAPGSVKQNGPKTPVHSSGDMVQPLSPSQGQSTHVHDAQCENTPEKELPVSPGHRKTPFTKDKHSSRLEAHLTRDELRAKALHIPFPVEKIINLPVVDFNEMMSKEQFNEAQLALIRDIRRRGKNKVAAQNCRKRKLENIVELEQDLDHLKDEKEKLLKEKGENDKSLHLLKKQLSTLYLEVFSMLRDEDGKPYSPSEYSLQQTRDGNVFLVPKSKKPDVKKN
# Chain of Signal transducer and activator of transcription 3 (Homo sapiens) (P40763 whole entry, looked up): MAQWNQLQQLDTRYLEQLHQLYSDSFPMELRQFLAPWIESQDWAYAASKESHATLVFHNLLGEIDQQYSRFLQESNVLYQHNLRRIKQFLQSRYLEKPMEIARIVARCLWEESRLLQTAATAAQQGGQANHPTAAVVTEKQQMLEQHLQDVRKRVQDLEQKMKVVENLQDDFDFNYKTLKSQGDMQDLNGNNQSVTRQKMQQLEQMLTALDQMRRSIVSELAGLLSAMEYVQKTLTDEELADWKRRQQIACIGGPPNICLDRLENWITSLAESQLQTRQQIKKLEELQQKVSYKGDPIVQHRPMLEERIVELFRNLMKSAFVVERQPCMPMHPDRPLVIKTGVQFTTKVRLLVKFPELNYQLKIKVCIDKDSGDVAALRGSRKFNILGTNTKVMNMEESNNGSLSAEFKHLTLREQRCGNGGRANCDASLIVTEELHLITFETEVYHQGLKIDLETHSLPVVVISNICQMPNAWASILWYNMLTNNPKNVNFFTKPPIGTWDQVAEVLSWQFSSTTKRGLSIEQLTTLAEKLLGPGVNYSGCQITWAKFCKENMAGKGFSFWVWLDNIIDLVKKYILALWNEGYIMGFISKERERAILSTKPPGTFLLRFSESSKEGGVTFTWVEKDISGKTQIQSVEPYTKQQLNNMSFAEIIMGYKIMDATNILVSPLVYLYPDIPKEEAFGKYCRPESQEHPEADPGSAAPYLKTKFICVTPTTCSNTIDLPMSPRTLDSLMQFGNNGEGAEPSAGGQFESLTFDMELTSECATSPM
# Chain of Cellular tumor antigen p53 (Homo sapiens) (P04637 whole entry, looked up): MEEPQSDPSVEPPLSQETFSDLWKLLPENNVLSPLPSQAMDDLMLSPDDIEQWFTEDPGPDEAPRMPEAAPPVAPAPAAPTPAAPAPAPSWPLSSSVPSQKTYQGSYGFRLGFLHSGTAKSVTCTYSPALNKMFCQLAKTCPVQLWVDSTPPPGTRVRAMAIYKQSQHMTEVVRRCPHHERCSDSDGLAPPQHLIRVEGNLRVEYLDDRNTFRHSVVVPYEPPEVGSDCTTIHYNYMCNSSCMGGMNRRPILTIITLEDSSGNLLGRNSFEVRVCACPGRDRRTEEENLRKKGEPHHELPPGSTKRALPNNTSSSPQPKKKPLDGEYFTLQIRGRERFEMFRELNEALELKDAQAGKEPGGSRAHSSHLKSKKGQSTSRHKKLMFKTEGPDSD
structure (smiles),measurement,setting,value
OC(c1ccc(Cl)cc1)(c1cncnc1)c1ccccc1Cl (stereo not drawn),outcome,[1],inactive
same,AC50,[2],44.6 µM (active)
same,outcome,[3],inactive
same,outcome,[4],inactive
same,AC50,[5],85.2 µM (active)
same,AC50,[6],77 µM (active)
same,AC50,[7],77.5 µM (active)
same,AC50,[8],50 µM (active)
same,AC50,"TIMP1, TIMP1 (gene 7076)",50 µM (active)
same,AC50,[9],86.4 µM (active)
same,AC50,[10],70.7 µM (active)
same,AC50,[11],74.1 µM (active)
same,outcome,[12],inactive
same,AC50,[13],70.1 µM (active)
same,outcome,[14],inactive
same,outcome,[15],inactive
same,AC50,[16],81.5 µM (active)
same,outcome,[16],inactive
same,outcome,[17],inactive
CO/C=C(/C(=O)OC)c1ccccc1Oc1cc(Oc2ccccc2C#N)ncn1,outcome,[1],inactive
same,AC50,[2],77.7 µM (active) and 74.5 µM (active)
same,outcome,[2],inactive
same,outcome,[3],inactive
same,outcome,[4],inactive
same,AC50,[5],76.2 µM (active) and 72.9 µM (active) and 75.6 µM (active)
same,AC50,[6],80.9 µM (active) and 81.2 µM (active) and 94.4 µM (active)
same,AC50,[7],84.4 µM (active) and 81.8 µM (active) and 84.8 µM (active)
same,outcome,[8],inactive
same,outcome,"TIMP1, TIMP1 (gene 7076)",inactive
same,AC50,[9],93.2 µM (active) and 80.5 µM (active)
same,outcome,[9],inactive
same,AC50,[10],84.8 µM (active) and 83.1 µM (active) and 83 µM (active)
same,AC50,[11],78.4 µM (active) and 80.9 µM (active) and 86.7 µM (active)
same,outcome,[12],inactive
same,AC50,[13],74.8 µM (active) and 77.6 µM (active) and 80.7 µM (active)
same,outcome,[14],inactive
same,outcome,[15],inactive
same,outcome,[16],inactive
same,outcome,[17],inactive
CCCN(CCC)c1c([N+](=O)[O-])cc(S(N)(=O)=O)cc1[N+](=O)[O-],outcome,[1],inactive
same,AC50,[2],79.3 µM (active) and 79.5 µM (active)
same,outcome,[2],inactive
same,AC50,[3],96.3 µM (active) and 50 µM (active) and 84.4 µM (active)
same,AC50,[4],94 µM (active) and 50 µM (active) and 77 µM (active)
same,outcome,[5],inactive
same,AC50,[6],92.1 µM (active) and 76.9 µM (active) and 81 µM (active)
same,outcome,[7],inactive
same,AC50,[8],93.9 µM (active)
same,outcome,[8],inactive
same,AC50,"TIMP1, TIMP1 (gene 7076)",93.9 µM (active)
same,outcome,"TIMP1, TIMP1 (gene 7076)",inactive
same,outcome,[9],inactive
same,AC50,[11],79.1 µM (active) and 78.9 µM (active)
same,outcome,[11],inactive
same,AC50,[12],96.7 µM (active) and 79.1 µM (active)
same,outcome,[12],inactive
same,AC50,[13],76.5 µM (active) and 78.3 µM (active) and 77.5 µM (active)
same,outcome,[14],inactive
